From PubChem BioAssay (NCATS)
Results filed as inconclusive are left out. A call without a number means that no potency is given here. The source made the active and inactive calls. Unless noted, calls follow the shape of the dose curve; as a rule, active = well fitted curve in the direction sought with a large enough effect; inconclusive = small, poorly fitted or top-dose-only effect, or another doubt; inactive = no such curve, though single readings can be large; an effect the other way counts as inactive or inconclusive.

What was measured:
[1] = target: T1, Tyrosine-protein phosphatase non-receptor type substrate 1 (Homo sapiens) + Leukocyte surface antigen CD47 (Homo sapiens) (UniProt P78324+Q08722); assay: CD47-SIRPalpha protein protein interaction - HTRF assay qHTS validation (AID 1347058; active = well fitted curve in the direction sought with a large enough effect in the signal ratio, not every such curve was filed as active; the % refers to the signal ratio; also: series mostly up to about 38 µM)
How it was run: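 TR-FRET read (Ch1/Ch2 ratio) of soluble extracellular CD47 and Avi-biotinylated SIRPalpha domains in PBS pH 7.4 with 0.05% IGEPAL; 7-point compound titration. Sequential 30 min room-temperature steps; non-biotinylated SIRPalpha as control inhibitor.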

[2] = target: T1, Tyrosine-protein phosphatase non-receptor type substrate 1 (Homo sapiens) + Leukocyte surface antigen CD47 (Homo sapiens); assay: CD47-SIRPalpha protein protein interaction - Alpha assay qHTS validation (AID 1347059);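 also: bead proximity luminescence from CD47 binding SIRPalpha after compound preincubation with SIRPalpha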; also: potency is read from the fitted curve at half-maximal effect
How it was run: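 Soluble extracellular domains: Avi-tag biotinylated SIRPalpha (25 nM) preincubated 30 min RT with compound, then 6His-CD47 (12.5 nM) 30 min; Ni-NTA acceptor and streptavidin donor beads (10 ug/mL) 30 min, AlphaScreen read. PBS pH 7.4, 0.05% IGEPAL.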

[3] = target: Parathyroid hormone/parathyroid hormone-related peptide receptor (Homo sapiens) (UniProt Q03431); assay: qHTS for PTHR1 Agonists: Optimization Screen against the NCGC LOPAC library (AID 1347079);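 also: GloSensor cAMP luminescence in HEK-293 GP2 cells expressing human PTHR1 with IBMX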
How it was run: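 Compounds were tested across a qHTS titration. PTHR1-expressing GP2 cells report cAMP rises via GloSensor luminescence after 1 hr compound exposure at 37C with IBMX present.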

Sequence of Parathyroid hormone/parathyroid hormone-related peptide receptor (Homo sapiens) (Q03431 whole entry, looked up): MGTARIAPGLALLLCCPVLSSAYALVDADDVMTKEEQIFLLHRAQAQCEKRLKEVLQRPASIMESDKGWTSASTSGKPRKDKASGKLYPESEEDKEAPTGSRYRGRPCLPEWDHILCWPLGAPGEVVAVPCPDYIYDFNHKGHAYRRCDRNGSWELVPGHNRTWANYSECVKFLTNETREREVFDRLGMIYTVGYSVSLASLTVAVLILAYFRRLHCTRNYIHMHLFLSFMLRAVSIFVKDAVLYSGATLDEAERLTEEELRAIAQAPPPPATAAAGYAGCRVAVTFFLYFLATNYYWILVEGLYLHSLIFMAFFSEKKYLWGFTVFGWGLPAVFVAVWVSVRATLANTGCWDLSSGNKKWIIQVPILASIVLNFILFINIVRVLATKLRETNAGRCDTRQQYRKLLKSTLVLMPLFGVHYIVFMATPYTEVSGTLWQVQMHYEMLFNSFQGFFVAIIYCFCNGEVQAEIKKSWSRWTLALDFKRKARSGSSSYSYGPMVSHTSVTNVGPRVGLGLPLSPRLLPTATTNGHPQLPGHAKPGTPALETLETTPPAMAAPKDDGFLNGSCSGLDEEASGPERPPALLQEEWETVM
T1 sequence (P78324 whole entry, looked up, the tested form may be a part): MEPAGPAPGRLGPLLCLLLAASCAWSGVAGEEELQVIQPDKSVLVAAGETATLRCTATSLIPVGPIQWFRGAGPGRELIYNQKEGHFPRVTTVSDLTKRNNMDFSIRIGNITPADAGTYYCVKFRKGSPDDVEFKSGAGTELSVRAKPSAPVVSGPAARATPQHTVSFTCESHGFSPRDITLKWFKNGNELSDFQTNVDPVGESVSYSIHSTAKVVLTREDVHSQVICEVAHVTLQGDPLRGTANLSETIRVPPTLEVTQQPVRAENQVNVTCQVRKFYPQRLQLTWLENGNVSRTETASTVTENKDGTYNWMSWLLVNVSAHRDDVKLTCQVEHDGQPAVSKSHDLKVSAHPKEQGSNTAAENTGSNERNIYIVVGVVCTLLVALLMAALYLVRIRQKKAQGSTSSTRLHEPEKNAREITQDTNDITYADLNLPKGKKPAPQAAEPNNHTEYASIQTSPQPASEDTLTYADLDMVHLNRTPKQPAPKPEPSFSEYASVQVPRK
T1 sequence (Q08722 whole entry, looked up, the tested form may be a part): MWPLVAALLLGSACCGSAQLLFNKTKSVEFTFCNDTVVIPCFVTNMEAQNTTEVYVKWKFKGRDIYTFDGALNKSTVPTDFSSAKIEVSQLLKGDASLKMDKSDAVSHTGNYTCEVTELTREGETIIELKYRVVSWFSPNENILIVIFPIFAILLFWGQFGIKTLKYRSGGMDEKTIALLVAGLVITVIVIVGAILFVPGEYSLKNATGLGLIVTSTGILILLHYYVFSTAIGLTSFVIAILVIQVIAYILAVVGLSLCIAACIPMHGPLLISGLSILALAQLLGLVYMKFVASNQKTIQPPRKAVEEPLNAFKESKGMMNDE

| SMILES | outcome [1] | Potency [2] | Potency [3] |
| --- | --- | --- | --- |
| O=C(Nc1ccc2[nH]ncc2c1)C1CCC1 | inactive | inactive |  |
| CC(C)(NS(=O)(=O)c1ccc(Oc2ccc(F)cc2)cc1)C(=O)NO | inactive | inactive |  |
| Cn1c(=O)c(-c2c(Cl)cccc2Cl)cc2cnc(Nc3ccc(N4CCOCC4)cc3)nc21 | inactive |  |  |
| COc1cc(OC)cc(-c2cc3cnc(N)nc3nc2NC(=O)NC(C)(C)C)c1 | inactive | inactive |  |
| CN(CCCOc1ccc(Cc2ccccc2)cc1)CCC(=O)O | inactive | inactive |  |
| CC[C@H]1OC(=O)[C@H](C)[C@@H](O[C@H]2C[C@@](C)(OC)[C@@H](O)[C@H](C)O2)[C@H](C)[C@@H](O[C@@H]2O[C@H](C)C[C@H](NC)[C@H]2O)[C@](C)(O)C[C@@H](C)CN(C)[C@H](C)[C@@H](O)[C@]1(C)O | inactive | inactive |  |
| COc1ccc(Br)cc1S(=O)(=O)NC(=O)/C=C/c1ccccc1Cc1ccc2ccccc2c1 | inactive | inactive |  |
| Nc1nc(OCC2CCCCC2)c2[nH]cnc2n1 | inactive | inactive |  |
| O=C(CCSCc1ccco1)NNC(=O)N1Cc2ccccc2Oc2ccc(Cl)cc21 | inactive | inactive |  |
| COCCOc1cc2nc[nH]c(=O)c2cc1OCCOC | inactive | inactive |  |
| CC(C)CC(NP(=O)(O)O[C@@H]1O[C@@H](C)[C@H](O)[C@@H](O)[C@H]1O)C(=O)NC(Cc1c[nH]c2ccccc12)C(=O)O (some centres not stated) | inactive | inactive | inactive |
| Fc1ccc2[nH]c(CN3CCN(c4ccccn4)CC3)cc2c1 | inactive | inactive |  |
| S=c1[nH]c(-c2ccccc2)cn1-c1ccccc1 | inactive | inactive |  |
| Cc1cc2c(cc1Cl)N(C(=O)Nc1ccc(Oc3cccnc3C)nc1)CC2 | inactive | inactive | inactive |
| CCNc1nc2c(ncn2[C@H]2C[C@H](O)[C@@H](CO)O2)c(=O)[nH]1 | inactive | inactive |  |
| O=C(CCc1ccncc1)NNC(=O)N1Cc2ccccc2Oc2ccc(Cl)cc21 | inactive | inactive |  |
| O=C(CCCCCN1CCN(c2ccccc2-c2ccccc2)CC1)NC1CCCc2ccccc21 (configuration not stated) | inactive | inactive | inactive |
| CS(=O)(=O)c1ccc(-n2nc(C(F)(F)F)cc2-c2ccc(F)cc2)cc1 | inactive | inactive |  |
| O=C(Nc1ccc2c(c1)CCN(Cc1ncn[nH]1)C2)c1ccccc1-c1ccc(C(F)(F)F)cc1 | inactive | inactive |  |
| Nc1nc2ccc(Cl)cc2n2c(-c3ccccc3)nnc12 | inactive | inactive |  |
| CC[C@H]1OC(=O)[C@H](C)C(O[C@H]2C[C@@](C)(OC)[C@@H](O)[C@H](C)O2)[C@H](C)[C@@H](OC2O[C@H](C)C[C@H](N(C)C)[C@H]2O)[C@](C)(O)C[C@@H](C)CN(C)[C@H](C)[C@@H](O)[C@]1(C)O (some centres not stated) | inactive | inactive |  |
| CO[C@H]1O[C@@H]2O[C@]3(C)CC[C@@H]4[C@@H](C)CC[C@H]([C@H]1C)[C@]24OO3 | inactive | inactive |  |

| SMILES | outcome [1] | Potency [2] | Potency [3] |
| --- | --- | --- | --- |
| CC(C)Cc1ccc([C@H](C)C(=O)O)cc1 | inactive | inactive | inactive |
| O=C1NCc2c1c1c3ccccc3[nH]c1c1[nH]c3ccccc3c21 | inactive | inactive |  |
| O=[N+]([O-])c1ccc(CNc2nc(NCc3cccc(C(F)(F)F)c3)nc3nc[nH]c23)cc1 | inactive | inactive |  |
| COc1ccccc1CN[C@@H]1CCCN[C@@H]1c1ccccc1 | inactive | inactive |  |
| Brc1cc2c(cc1[C@H]1Nc3ccccc3[C@H]3C=CC[C@H]31)OCO2 | inactive | inactive |  |
| CC(C)c1cccc(C(C)C)c1N1C(=O)c2ccc(O)cc2C1=O | inactive | inactive |  |
| Brc1c(Br)c(Br)c2n[nH]nc2c1Br | inactive | inactive | inactive |
| COCCOc1cc2ncnc(Cl)c2cc1OCCOC | inactive | inactive |  |
| COC(=O)C1=C(C)NC(C)=C(C(=O)OC)C1c1cccc(NC(=O)NCCCN2CCC(c3cccc(OC)c3)CC2)c1 | inactive | inactive |  |
| CN[C@H](CC(C)C)C(=O)N[C@H]1C(=O)N[C@@H](CC(N)=O)C(=O)N[C@H]2C(=O)N[C@H]3C(=O)N[C@H](C(=O)N[C@H](C(=O)O)c4cc(O)cc(O)c4-c4cc3ccc4O)[C@H](O)c3ccc(c(Cl)c3)Oc3cc2cc(c3O[C@@H]2O[C@H](CO)[C@@H](O)[C@H](O)[C@H]2O[C@H]2C[C@](C)(N)[C@H](O)[C@H](C)O2)Oc2ccc(cc2Cl)[C@H]1O | inactive | inactive |  |
| CCNC(=O)[C@H]1O[C@@H](n2cnc3c(N)nc(NCCc4ccc(CCC(=O)O)cc4)nc32)[C@H](O)C1O (some centres not stated) | inactive | inactive |  |
| CCCC(CCC)C(=O)OC1CC2CCC(C1)[N+]2(C)C (configuration not stated) | inactive | inactive |  |
| Nc1ccn([C@H]2O[C@H](CO)[C@@H](O)C2(F)F)c(=O)n1 | inactive | inactive |  |
| Nc1nc2c(ncn2[C@@H]2O[C@H](CO)[C@@H](O)[C@@H]2O)c(=O)[nH]1 | inactive | inactive |  |
| O=P(O)(O)C(Cl)(Cl)P(=O)(O)O | inactive | inactive | inactive |
| CCCCCCCCCCCCCCCCCCN(CCCCCCCCCCCCCCCCCC)CCCN(CCO)CCO | inactive | inactive |  |
| CC(C)NCC(O)COc1cccc2ccccc12 (configuration not stated) | inactive | inactive | inactive |
| O=C(O)CC[C@@H](C(=O)O)N1C(=O)c2ccccc2C1=O | inactive | inactive | inactive |
| CCCN(CC1CC1)c1nc(C)nc(Nc2c(Cl)cc(Cl)cc2Cl)c1Cl | inactive | inactive | inactive |
| CC1CN(S(=O)(=O)c2cccc3cnccc23)CCN1 (configuration not stated) | inactive | inactive | inactive |
| NCCSSCCN | inactive | inactive | inactive |
| Nc1ncnc2c1ncn2[C@@H]1O[C@H](COP(=O)(O)OP(=O)(O)OP(=O)(O)OP(=O)(O)OC[C@@H]2O[C@H](n3cnc4c(N)ncnc43)[C@@H](O)[C@H]2O)[C@@H](O)[C@H]1O | inactive | inactive | inactive |

| SMILES | outcome [1] | Potency [2] | Potency [3] |
| --- | --- | --- | --- |
| CC(C)NC[C@H](O)COc1cccc2[nH]ccc12 | inactive | inactive | inactive |
| COc1cc(SC)ccc1C(=O)N1CCC(Cc2ccccc2)CC1 | inactive | inactive | inactive |
| C[C@@H](CN1CCC(Cc2ccccc2)CC1)[C@@H](O)c1ccc(O)cc1 | inactive | inactive | inactive |
| NC(=O)C(=O)O | inactive | inactive | inactive |
| CCN1/C(=C/C(C)=O)Sc2ccc(OC)cc21 | inactive | inactive | inactive |
| O=C(O)CC1CCCc2ccccc2C1O (configuration not stated) | inactive | inactive | inactive |
| CN(C)C(N)=NCCC[C@H](N)C(=O)O | inactive | inactive | inactive |
| N=c1ccn2c(n1)O[C@H]1[C@H](O)[C@@H](CO)O[C@H]12 | inactive | inactive | inactive |
| CN1[C@@H](CC(=O)c2ccccc2)CCC[C@H]1C[C@H](O)c1ccccc1 | inactive | inactive | inactive |
| C=CC(C)=C[C@@]1(C)SC(=O)C(C)=C1O | inactive | inactive | inactive |
| Nc1nc(Cl)nc2c1ncn2[C@@H]1O[C@H](CO)[C@@H](O)[C@H]1O | inactive | inactive | inactive |
| CC(C)(C)c1ccc(S(=O)(=O)/C=C/C#N)cc1 | inactive | inactive | inactive |
| O=C(c1ccc(OCCCc2cnc[nH]2)cc1)C1CC1 | inactive | inactive | inactive |
| OC[C@H]1O[C@@H](n2cnc3c(NC4CCCCC4)ncnc32)[C@H](O)[C@@H]1O | inactive | inactive | inactive |
| NC(=O)C1=CN(C2OC(COP(=O)(O)OP(=O)(O)OC[C@H]3O[C@@H](n4cnc5c(N)ncnc54)[C@H](OP(=O)(O)O)[C@@H]3O)C(O)C2O)C=CC1 (some centres not stated) | inactive | inactive | inactive |
| c1cnc2c(c1)ccc1cccnc12 | inactive | 0.185 µM (active) | inactive |
| CC(C)(C=O)Cc1cc(C(C)(C)C)c(O)c(C(C)(C)C)c1 | inactive | inactive | inactive |
| COc1cccc(C(=O)NCCN2CCN(c3ccc(Cl)cc3)CC2)c1 | inactive | inactive | inactive |
| NCCCCCCCCCCN | inactive | inactive | inactive |
| Cn1cc(C2=C(c3ccc(Cl)cc3Cl)C(=O)NC2=O)c2ccccc21 | inactive | inactive | inactive |
| CSc1nc(N)c2ncn([C@@H]3O[C@H](COP(=O)(O)OP(=O)(O)OP(=O)(O)O)[C@@H](O)[C@H]3O)c2n1 | inactive | inactive | inactive |
